# About 79,000 compounds went through this panel and 15% of them were active in at least one assay; those are over-represented in the sample as a whole. The source made the active and inactive calls. Rule as the data show it: active = growth inhibition above about 70%; inactive = the rest.
# Assay: NCI Yeast Anticancer Drug Screen. Data for the mec2-1 strain (AID 157)
# Settings: S. cerevisiae mec2-1 strain, at 50.0 µM, hits give high values
# How it was run: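 Using mec2-1 yeast: add compound, measure growth, express inhibition versus vehicle-treated cultures.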
row,SMILES,growth inhibition
1,CC(=O)Oc1ccc[nH]c1=O,-22.1% (inactive)
2,Nc1nc(N)c(CCCCc2ccc([N+](=O)[O-])cc2)c(N)n1,21.1% (inactive)
3,O=[N+]([O-])c1ccc(C(O)C(c2ccccc2)S(=O)(=O)N2CCCCC2)cc1 (stereo not given),-2.75% (inactive)
4,CC1CC(=O)Nc2ncnc(N)c21 (stereo not given),-2.45% (inactive)
5,CCC(=O)NCCc1ccccc1,29.6% (inactive)
6,Cc1nc2ccccc2nc1CC(=N)c1ccccc1,15.8% (inactive)
7,COc1ccc(C2C(Cl)C(=O)N2NC(=O)c2ccc(NC(C)=O)cc2)cc1 (stereo not given),-20.8% (inactive)
8,CC1CCC2C1(C)CCC1C2(C)CCC2(C)C3CC(C)(C)CCC3(C)CCC12C (stereo not given),-35.8% (inactive)
9,Cc1cccc(NS(=O)(=O)c2ccc3c(c2)OCCOCCOCCOCCO3)c1,-11.1% (inactive)
10,Oc1ccccc1-c1nnc2n1N=C(c1ccc(-c3ccccc3)cc1)CS2,-12.3% (inactive)
11,CCCCOCCC1CCNCC1,-44.1% (inactive)
12,CCOC(CN(C)C)OCC,6.95% (inactive)
13,COc1ccc(N=C2c3cc([N+](=O)[O-])ccc3-c3c2cccc3[N+](=O)[O-])cc1,-8.25% (inactive)
14,C=CCSC(=S)Nc1nc2ccc(C)cc2s1,4.75% (inactive)
15,NS(=O)(=O)c1ccc(Nc2c3ccccc3nc3cc(Cl)ccc23)cc1,-17.8% (inactive)
16,NC(=S)N/N=C1\C(=O)N(CCc2ccccc2)C(=O)C1C(=O)NCCc1ccccc1 (stereo not given),-27.7% (inactive)
17,O=S1(=O)OCCC1C(O)(c1ccccc1)c1ccccc1 (stereo not given),-3.65% (inactive)
18,CCN(CC)CC(C)(C)C=O,-19.8% (inactive)
19,COC(=O)/C(=C/c1ccc(OC)cc1)C(C(=O)O)=C1CCCCC1,9.95% (inactive)
20,CN(C)S(=O)(=O)c1ccc(CCc2ccc(S(=O)(=O)N(C)C)cc2)cc1,2.65% (inactive)

row,SMILES,growth inhibition
1,COC(=O)/C(C#N)=C(\C)CC(C)C,-17.4% (inactive)
2,Nc1ccc2nc(-c3ccccc3)[nH]c2c1,-8.65% (inactive)
3,O=C(CN1C(=O)CC(NC(=O)OCc2ccccc2)C1=O)NCC(=O)Oc1ccc([N+](=O)[O-])cc1 (stereo not given),20.9% (inactive)
4,CCn1c(C)[n+](CCCOS(=O)(=O)[O-])c2ccccc21,-19.1% (inactive)
5,CCCCCCCSc1nc2ccc(N=Cc3ccccc3O)cc2s1,-5.9% (inactive)
6,CC1=C(CCC(C)CO)OC2CC3C4CC=C5CC(O)CCC5(C)C4CCC3(C)C12 (stereo not given),-0.65% (inactive)
7,COc1ccc(Cl)cc1NC(=O)Oc1ccccc1C(N)=O,43.5% (inactive)
8,COC(=O)C(=O)[C@@H](O)[C@H](O)[C@@H](O)CO,23.7% (inactive)
9,O=C1C2CCCC2C1(c1ccccc1)c1ccccc1 (stereo not given),38.6% (inactive)
10,C=C1C(=O)OC2CC(C)C3CC(OCCCl)OC(OCCCl)C3(C)CC12 (stereo not given),7.65% (inactive)
11,CCC(O)C1CCCCC1O (stereo not given),8.35% (inactive)
12,c1ccc(-c2nnc3nn4c(-c5ccccc5)cnnc4c3c2-c2ccccc2)cc1,-10.3% (inactive)
13,CCCCc1[nH]nc(-c2n[nH]c(CCCC)c2C)c1C,14.1% (inactive)
14,Cc1ccc(S(=O)(=O)OC(c2ccccc2)c2ccccc2)cc1,-10.9% (inactive)
15,S=C1NC=CC(S)N1 (stereo not given),5.95% (inactive)
16,COc1cc(OC)c(NC(=O)C(Cl)(Cl)Cl)cc1Cl,42% (inactive)
17,CC(=O)OCC1OC(OC(C)=O)C(NC(=S)N(C)N=O)C(OC(C)=O)C1OC(C)=O (stereo not given),-8.4% (inactive)
18,CCOC1=C/C(=N\NC(N)=O)CCC1,7.2% (inactive)
19,COc1cc2c(c(C3(O)C(=O)N(C)c4ccccc43)c1OC)OCO2 (stereo not given),-12.4% (inactive)
20,C=C(Cl)C(C)(Cl)CCC(Cl)C(C)(C)Cl (stereo not given),16.4% (inactive)
